Results as given in PubChem BioAssay (EPA / NIEHS).
Results filed as inconclusive are left out. Activity calls are given as the source filed them. How the source made its calls, unless noted: active means hit-call score of the fitted dose curve at least 0.9, where 1 is the maximum; inconclusive means response in the unintended direction; inactive means score below 0.9.

Tests used:
[1] = target: mouse Estrogen Receptor alpha (Era), Esr1 (gene 13982) (UniProt P19785); assay: NVS_NR_mERa: NovaScreen (NVS) Nuclear Receptor Binding Assay for mouse Estrogen Receptor alpha (Era) (AID 2283378);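 further: hit means loss of bound radioligand signal relative to DMSO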
Summary of the method: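 Test chemicals competed against a specific radioligand for binding to cell-free mouse Era. Duplicate wells at 25 uM were read 18 hours later by filter-based radiodetection, with loss of signal against DMSO scored as activity.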

[2] = target: Estrogen receptor beta (Homo sapiens) (UniProt Q92731); assay: OT_ER_ERbERb_1440: Odyssey Thera (OT) 24-hour HEK293T Protein-Complementation Assay for Estrogen Receptor-beta/-beta Homodimer (AID 2283380);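 further: fluorescence gain from ER beta LBD homodimer complementation read by laser scanning cytometry; scored as signal increase over DMSO baseline for both agonists and antagonists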
Summary of the method: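 Fluorescence increase, nuclear for agonists or whole-cell for antagonists, relative to DMSO vehicle, quantified by laser scanning cytometer after fixation and Draq5 staining. Readout from 24 h treatment of HEK293T cells carrying complementation-paired ER beta LBD (aa 310-547).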

[3] = target: Estrogen receptor (Homo sapiens) (UniProt P03372); assay: OT_ERa_GFPERaERE_0480: Odyssey Thera (OT) 8-hour HeLa Transcription Induction Assay for Estrogen Receptor (AID 2283381; active means hit-call score of the fitted dose curve at least 0.9, where 1 is the maximum; inactive means score below 0.9)
Summary of the method: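 HeLa cells dosed with compound and imaged by fluorescence microscopy at 8 h; GFP induction from an ERE reporter quantified by high-content image analysis and fitted as gain of signal against DMSO baseline.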

[4] = target: Estrogen receptor (Homo sapiens) (UniProt P03372); assay: OT_ERa_GFPERaERE_0120: Odyssey Thera (OT) 2-hour HeLa Transcription Induction Assay for Estrogen Receptor (AID 2283382)
Summary of the method: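 HeLa cells were dosed with test chemical and read 2 hours later for GFP-ERα/ERE-linked fluorescent protein induction by fluorescence microscopy. Gain-of-signal was fitted relative to DMSO baseline, quantified by high content image analysis.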

[5] = target: Retinoic acid receptor RXR-alpha (Homo sapiens) (UniProt P19793); assay: OT_NURR1_NURR1RXRa_0480: Odyssey Thera (OT) 8-hour HEK293T Protein Complementation Assay for Nurr1/retinoid X receptor (RXR) (AID 2283385)
Summary of the method: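 HEK293T cells expressing Nurr1 and RXRα fused to reporter fragments were dosed with compound for 8 hours. Complex formation was read as fluorescence intensity and analysed as gain of signal against DMSO as baseline.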

[6] = target: Retinoic acid receptor RXR-alpha (Homo sapiens) (UniProt P19793); assay: OT_NURR1_NURR1RXRa_1440: Odyssey Thera (OT) 24-hour HEK293T Protein Complementation Assay for Nurr1/retinoid X receptor (RXR) (AID 2283386)
Summary of the method: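 HEK293T cells were dosed with compound and read 24 h later by fluorescence intensity in a protein-fragment complementation format, where Nurr1–RXRα interaction reconstitutes a split reporter. Activity was fitted as gain of signal relative to DMSO baseline.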

[7] = target: Peroxisome proliferator-activated receptor gamma (Homo sapiens) (UniProt P37231); assay: OT_PPARg_PPARgSRC1_1440: Odyssey Thera (OT) 24-hour Protein-Complementation Assay for Peroxisome Proliferator-activated Receptor Gamma/ SRC-1 Co-activator (AID 2283388);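 further: nuclear to cytoplasmic ratio of reconstituted Venus YFP fluorescence in fixed imaged cells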
Summary of the method: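 Transient HEK293T, YFP fragments 1-158/159-239 (mutant IFP1/IFP2) fused to PPARg/SRC-1; 24 h dosing; fix 4% formaldehyde, Draq5; Opera imaging 488/635 nm; N/C ratio, gain vs DMSO.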

[8] = target: Peroxisome proliferator-activated receptor gamma (Homo sapiens) (UniProt P37231); assay: OT_PPARg_PPARgSRC1_0480: Odyssey Thera (OT) 8-hour Protein-Complementation Assay for Peroxisome Proliferator-activated Receptor Gamma / SRC-1 Co-activator (AID 2283387);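 further: nuclear to cytoplasmic split Venus YFP fluorescence ratio reporting PPARg SRC-1 interaction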
Summary of the method: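 Protein-fragment complementation of split Venus YFP reports PPARg/SRC-1 interaction in HEK293T (transfected 48 h before treatment), exposed 8 h. Readout: N/C fluorescence ratio at 488 nm from imaging, Draq5 for segmentation, positive fit relative to DMSO.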

[9] = target: Agonist Androgen Response Element (ARE), AR (gene 367) (UniProt P10275); assay: OT_AR_ARELUC_AG_1440: Odyssey Thera (OT) 24-hour CHO-K1 Luciferase Assay for Agonist Androgen Response Element (ARE) (AID 2283379)
Summary of the method: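 Agonist mode, 24 h exposure in CHO-K1 ARE-luciferase cells; values reflect luminescence induction over vehicle.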

[10] = target: Bile acid receptor (Homo sapiens) (UniProt Q96RI1); assay: OT_FXR_FXRSRC1_0480: Odyssey Thera (OT) 8-hour HEK293T Protein-Complementation Assay for Farnesoid X receptor/SRC-1 Co-activator (AID 2283383)
Summary of the method: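 HEK293T cells expressing FXR and SRC-1 fused to reporter fragments were dosed with compound for 8 h; fluorescence from the reconstituted reporter marked co-activator recruitment. Gain of signal was fitted against the DMSO baseline.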

[11] = CEETOX_H295R_11DCORT: CeeTox H295R High-throughput Steroidogenesis Assay for 11-Deoxycortisol (11DCORT) (AID 2283432; active means hit-call score of the fitted dose curve at least 0.9, where 1 is the maximum; inactive means score below 0.9;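 on AC50: 11-deoxycortisol secreted into the medium measured by LC-MS/MS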); conditions: actives raise or lower the signal
Summary of the method: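 Human adrenal H295R cells were prestimulated with 10 uM forskolin for 48 h, then exposed to test chemical (0.1% DMSO final) for 48 h. Medium 11-deoxycortisol was quantified by MTBE extraction and HPLC-MS/MS; bidirectional fitting relative to DMSO.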

[12] = CEETOX_H295R_OHPREG: CeeTox H295R High-throughput Steroidogenesis Assay for OH-Pregnenolone (OHPREG) (AID 2283434; active means hit-call score of the fitted dose curve at least 0.9, where 1 is the maximum; inactive means score below 0.9); conditions: actives raise or lower the signal
Summary of the method: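 Hormone levels in spent medium were measured by tandem mass spectrometry following liquid-liquid extraction. Cells (H295R) had been forskolin-stimulated (10 uM, 48 h) before a 48 h chemical exposure at 0.1% DMSO, with activity fitted in both directions against DMSO.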

[13] = CEETOX_H295R_OHPROG: CeeTox H295R High-throughput Steroidogenesis Assay for OH-Progesterone (OHPROG) (AID 2283435; active means hit-call score of the fitted dose curve at least 0.9, where 1 is the maximum; inactive means score below 0.9); conditions: actives raise or lower the signal
Summary of the method: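 H295R human adrenal cells were prestimulated 48 h with 10 uM forskolin, then exposed 48 h to test chemical (0.1% DMSO final). 17alpha-hydroxyprogesterone in medium was measured by HPLC-MS/MS after MTBE extraction; bidirectional fitting vs DMSO.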

[14] = CEETOX_H295R_CORTIC: CeeTox H295R High-throughput Steroidogenesis Assay for Corticosterone (CORTIC) (AID 2283437; active means hit-call score of the fitted dose curve at least 0.9, where 1 is the maximum; inactive means score below 0.9;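 further: corticosterone secreted into medium quantified by mass spectrometry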); conditions: actives raise or lower the signal
Summary of the method: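 Corticosterone secreted into medium is measured by reverse-phase HPLC with tandem MS following liquid-liquid extraction. Cells are forskolin-stimulated (10 uM, 48 h) before 48 h test exposure; activity fitted in both directions against DMSO.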

[15] = CEETOX_H295R_CORTISOL: CeeTox H295R High-throughput Steroidogenesis Assay for Cortisol (AID 2283438; active means hit-call score of the fitted dose curve at least 0.9, where 1 is the maximum; inactive means score below 0.9;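 further: cortisol secreted into medium quantified by LC-MS/MS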); conditions: actives raise or lower the signal
Summary of the method: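 H295R human adrenal cells were prestimulated 48 h with 10 uM forskolin, then exposed 48 h to test chemical (0.1% DMSO final). Medium cortisol was quantified by HPLC-MS/MS after MTBE extraction; bidirectional fitting relative to DMSO baseline.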

[16] = CEETOX_H295R_ESTRADIOL: CeeTox H295R High-throughput Steroidogenesis Assay for Estradiol (AID 2283440; active means hit-call score of the fitted dose curve at least 0.9, where 1 is the maximum; inactive means score below 0.9;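 further: estradiol secreted into medium quantified by LC-MS/MS after dansyl derivatisation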); conditions: actives raise or lower the signal
Summary of the method: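 Following OECD 456 with minor changes, H295R cells received 10 uM forskolin for 48 h and then test chemical for 48 h. Hormone output was read by HPLC-MS/MS, with cytotoxic concentrations diluted until MTT viability reached ≥70%.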

[17] = CEETOX_H295R_ESTRONE: CeeTox H295R High-throughput Steroidogenesis Assay for Estrone (AID 2283441; active means hit-call score of the fitted dose curve at least 0.9, where 1 is the maximum; inactive means score below 0.9;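 further: estrone secreted into medium measured by LC-MS/MS after dansyl derivatization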); conditions: actives raise or lower the signal
Summary of the method: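 H295R cells; 48 h forskolin (10 uM) prestimulation; 48 h compound exposure, 0.1% DMSO final. Medium estrone: MTBE extraction, dansyl derivatization, HPLC-MS/MS. Bidirectional fit vs DMSO.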

[18] = CEETOX_H295R_PROG: CeeTox H295R High-throughput Steroidogenesis Assay for Progesterone (PROG) (AID 2283442; active means hit-call score of the fitted dose curve at least 0.9, where 1 is the maximum; inactive means score below 0.9;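 further: human H295R adrenal cells primed with 10 µM forskolin before dosing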); conditions: actives raise or lower the signal
Summary of the method: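 Adrenal H295R line, forskolin-stimulated (10 uM, 48 h) before dosing. 48 h exposure, 0.1% DMSO vehicle. Secreted progesterone by reverse-phase HPLC with ESI+ MS/MS quantification; DMSO-normalised bidirectional curve fit.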

Sequence of mouse Estrogen Receptor alpha (Era), Esr1 (gene 13982) (P19785 whole entry, looked up): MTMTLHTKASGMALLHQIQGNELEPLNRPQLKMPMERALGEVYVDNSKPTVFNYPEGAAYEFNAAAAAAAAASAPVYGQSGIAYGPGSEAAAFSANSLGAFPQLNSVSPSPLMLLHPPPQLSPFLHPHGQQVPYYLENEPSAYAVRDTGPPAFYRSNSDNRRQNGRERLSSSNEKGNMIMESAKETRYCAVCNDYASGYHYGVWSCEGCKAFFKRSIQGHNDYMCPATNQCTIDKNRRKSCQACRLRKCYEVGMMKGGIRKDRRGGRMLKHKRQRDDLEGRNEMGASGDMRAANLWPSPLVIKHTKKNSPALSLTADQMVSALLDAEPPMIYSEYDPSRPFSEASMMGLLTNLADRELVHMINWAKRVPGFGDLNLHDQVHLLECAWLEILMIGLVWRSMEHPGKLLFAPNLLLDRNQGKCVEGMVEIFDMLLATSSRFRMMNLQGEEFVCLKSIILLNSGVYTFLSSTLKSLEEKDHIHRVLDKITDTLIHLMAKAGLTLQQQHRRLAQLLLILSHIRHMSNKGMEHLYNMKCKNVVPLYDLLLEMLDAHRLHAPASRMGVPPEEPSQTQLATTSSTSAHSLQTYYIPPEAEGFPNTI
Sequence of Estrogen receptor (Homo sapiens) (P03372 whole entry, looked up): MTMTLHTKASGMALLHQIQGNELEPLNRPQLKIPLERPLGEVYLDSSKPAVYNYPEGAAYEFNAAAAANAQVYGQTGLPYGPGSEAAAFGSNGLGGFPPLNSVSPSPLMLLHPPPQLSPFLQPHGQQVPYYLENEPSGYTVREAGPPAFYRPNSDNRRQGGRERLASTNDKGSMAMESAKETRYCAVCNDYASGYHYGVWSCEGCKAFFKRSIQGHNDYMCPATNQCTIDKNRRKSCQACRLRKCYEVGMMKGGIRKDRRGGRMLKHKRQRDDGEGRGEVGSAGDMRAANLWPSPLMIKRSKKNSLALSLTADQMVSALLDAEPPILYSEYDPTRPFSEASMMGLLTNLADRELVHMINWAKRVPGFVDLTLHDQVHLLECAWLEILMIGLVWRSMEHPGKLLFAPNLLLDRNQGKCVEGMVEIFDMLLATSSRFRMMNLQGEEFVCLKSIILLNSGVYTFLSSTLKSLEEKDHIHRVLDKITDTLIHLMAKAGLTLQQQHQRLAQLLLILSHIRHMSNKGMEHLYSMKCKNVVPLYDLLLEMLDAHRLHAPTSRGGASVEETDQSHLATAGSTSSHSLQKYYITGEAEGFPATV
Sequence of Retinoic acid receptor RXR-alpha (Homo sapiens) (P19793 whole entry, looked up, the tested form may be a part): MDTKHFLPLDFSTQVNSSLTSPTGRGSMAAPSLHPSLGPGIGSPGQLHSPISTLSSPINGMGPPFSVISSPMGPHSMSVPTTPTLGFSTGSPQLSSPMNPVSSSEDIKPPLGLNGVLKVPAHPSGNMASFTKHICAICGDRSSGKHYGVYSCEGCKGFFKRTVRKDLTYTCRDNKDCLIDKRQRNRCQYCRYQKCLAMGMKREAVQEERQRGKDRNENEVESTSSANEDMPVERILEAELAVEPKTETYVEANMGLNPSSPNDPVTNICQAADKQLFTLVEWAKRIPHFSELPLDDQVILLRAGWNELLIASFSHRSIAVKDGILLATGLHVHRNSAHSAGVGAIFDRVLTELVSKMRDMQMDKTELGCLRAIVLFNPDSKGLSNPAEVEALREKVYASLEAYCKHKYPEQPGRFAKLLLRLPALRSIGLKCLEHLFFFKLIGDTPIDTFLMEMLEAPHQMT
Sequence of Estrogen receptor beta (Homo sapiens) (Q92731 whole entry, looked up, the tested form may be a part): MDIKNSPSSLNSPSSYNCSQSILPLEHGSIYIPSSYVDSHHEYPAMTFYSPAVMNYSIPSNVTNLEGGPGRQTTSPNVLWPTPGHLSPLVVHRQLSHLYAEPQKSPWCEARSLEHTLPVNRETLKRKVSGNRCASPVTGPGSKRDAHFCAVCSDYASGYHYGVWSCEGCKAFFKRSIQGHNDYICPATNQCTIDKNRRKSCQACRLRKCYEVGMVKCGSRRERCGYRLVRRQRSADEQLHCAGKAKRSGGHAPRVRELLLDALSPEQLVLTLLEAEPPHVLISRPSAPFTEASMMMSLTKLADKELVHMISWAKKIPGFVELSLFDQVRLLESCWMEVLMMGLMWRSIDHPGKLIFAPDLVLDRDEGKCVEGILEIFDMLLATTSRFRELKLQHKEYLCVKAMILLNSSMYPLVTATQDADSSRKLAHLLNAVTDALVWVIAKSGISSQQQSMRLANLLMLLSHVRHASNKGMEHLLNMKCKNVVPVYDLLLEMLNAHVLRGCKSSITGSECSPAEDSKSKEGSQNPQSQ
Sequence of Peroxisome proliferator-activated receptor gamma (Homo sapiens) (P37231 whole entry, looked up, the tested form may be a part): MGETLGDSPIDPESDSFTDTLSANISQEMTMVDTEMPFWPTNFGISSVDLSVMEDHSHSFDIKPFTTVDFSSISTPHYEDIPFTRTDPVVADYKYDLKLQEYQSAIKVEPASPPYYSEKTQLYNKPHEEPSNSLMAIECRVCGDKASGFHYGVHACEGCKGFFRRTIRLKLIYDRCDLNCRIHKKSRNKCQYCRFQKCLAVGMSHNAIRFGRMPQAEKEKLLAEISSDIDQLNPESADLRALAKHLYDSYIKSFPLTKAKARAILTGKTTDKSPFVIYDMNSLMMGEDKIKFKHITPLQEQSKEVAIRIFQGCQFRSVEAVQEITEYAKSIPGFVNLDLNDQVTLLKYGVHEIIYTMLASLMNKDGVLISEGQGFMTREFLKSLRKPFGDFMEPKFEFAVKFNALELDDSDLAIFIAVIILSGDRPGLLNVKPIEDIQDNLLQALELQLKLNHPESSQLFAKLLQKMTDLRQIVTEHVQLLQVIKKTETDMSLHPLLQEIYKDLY
Sequence of Agonist Androgen Response Element (ARE), AR (gene 367) (P10275 whole entry, looked up): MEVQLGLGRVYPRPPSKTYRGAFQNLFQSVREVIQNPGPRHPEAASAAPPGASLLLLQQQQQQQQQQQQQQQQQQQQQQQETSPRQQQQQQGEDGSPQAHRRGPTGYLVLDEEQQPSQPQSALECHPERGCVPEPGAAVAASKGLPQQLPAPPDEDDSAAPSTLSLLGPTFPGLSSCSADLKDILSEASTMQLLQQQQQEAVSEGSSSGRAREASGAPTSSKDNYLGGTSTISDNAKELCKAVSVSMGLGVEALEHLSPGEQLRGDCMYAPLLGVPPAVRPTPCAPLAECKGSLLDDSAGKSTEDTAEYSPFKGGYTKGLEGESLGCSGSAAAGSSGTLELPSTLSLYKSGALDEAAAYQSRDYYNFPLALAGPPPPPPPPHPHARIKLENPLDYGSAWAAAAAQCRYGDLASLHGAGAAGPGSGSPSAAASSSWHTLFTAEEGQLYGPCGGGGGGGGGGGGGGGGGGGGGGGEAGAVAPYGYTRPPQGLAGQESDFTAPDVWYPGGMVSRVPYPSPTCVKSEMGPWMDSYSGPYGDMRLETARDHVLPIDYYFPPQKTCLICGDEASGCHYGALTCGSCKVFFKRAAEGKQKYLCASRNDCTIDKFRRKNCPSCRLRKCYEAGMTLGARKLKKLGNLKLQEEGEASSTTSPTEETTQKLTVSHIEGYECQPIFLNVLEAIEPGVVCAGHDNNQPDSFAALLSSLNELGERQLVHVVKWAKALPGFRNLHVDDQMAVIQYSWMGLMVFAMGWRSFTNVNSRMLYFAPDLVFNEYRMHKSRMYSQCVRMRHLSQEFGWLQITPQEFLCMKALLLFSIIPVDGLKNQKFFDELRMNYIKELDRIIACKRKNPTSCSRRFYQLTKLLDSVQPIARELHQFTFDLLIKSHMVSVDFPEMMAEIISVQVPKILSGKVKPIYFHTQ
Sequence of Bile acid receptor (Homo sapiens) (Q96RI1 whole entry, looked up, the tested form may be a part): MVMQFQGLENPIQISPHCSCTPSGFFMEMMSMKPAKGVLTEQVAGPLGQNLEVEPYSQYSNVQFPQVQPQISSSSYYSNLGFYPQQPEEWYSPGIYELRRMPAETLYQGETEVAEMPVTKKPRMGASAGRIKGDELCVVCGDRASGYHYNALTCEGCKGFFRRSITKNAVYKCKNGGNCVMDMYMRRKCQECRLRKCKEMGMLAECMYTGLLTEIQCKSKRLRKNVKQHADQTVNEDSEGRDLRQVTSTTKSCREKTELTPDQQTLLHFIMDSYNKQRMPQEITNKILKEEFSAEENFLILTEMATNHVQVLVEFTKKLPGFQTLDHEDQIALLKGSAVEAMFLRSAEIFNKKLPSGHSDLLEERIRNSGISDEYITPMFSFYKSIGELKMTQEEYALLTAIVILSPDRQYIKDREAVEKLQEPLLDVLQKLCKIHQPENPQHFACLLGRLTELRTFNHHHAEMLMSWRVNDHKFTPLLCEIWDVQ

Structure (SMILES): CCNC(=S)NCC
- outcome [1]: inactive
- outcome [2]: inactive
- outcome [3]: inactive
- outcome [4]: inactive
- outcome [5]: inactive
- outcome [6]: inactive
- outcome [7]: inactive

Structure (SMILES): CCOCC(C)O (centres undefined)
- AC50 [1]: 35 µM (active)
- outcome [2]: inactive
- outcome [3]: inactive
- outcome [4]: inactive
- outcome [5]: inactive
- outcome [6]: inactive
- outcome [8]: inactive
- outcome [7]: inactive

Structure (SMILES): CC(CCO)CC(C)(C)C (centres undefined)
- outcome [9]: inactive
- AC50 [2]: 39 µM (active)
- outcome [3]: inactive
- outcome [4]: inactive
- outcome [7]: inactive

Structure (SMILES): CC(C)(C)c1ccc(S)cc1
- AC50 [1]: 10.6 µM (active)
- outcome [2]: inactive
- outcome [3]: inactive
- outcome [4]: inactive
- outcome [7]: inactive

Structure (SMILES): COC(=O)C(C)Oc1ccc(Oc2ncc(C(F)(F)F)cc2Cl)cc1 (centres undefined)
- AC50 [1]: 0.164 µM (active)
- outcome [2]: inactive
- outcome [3]: inactive
- outcome [4]: inactive
- outcome [5]: inactive
- outcome [6]: inactive
- outcome [8]: inactive

Structure (SMILES): CN(C)CCC=C1c2ccccc2CCc2ccccc21
- outcome [1]: inactive

Structure (SMILES): [O-]/[N+](=N\O)c1ccccc1
- outcome [2]: inactive
- outcome [3]: inactive
- outcome [4]: inactive

Structure (SMILES): CCCCCCCCCOS(=O)(=O)O
- AC50 [1]: 12.7 µM (active)
- outcome [3]: inactive
- outcome [4]: inactive
- outcome [8]: inactive
- outcome [7]: inactive

Structure (SMILES): c1ccc(Cc2ccccc2)cc1
- outcome [2]: inactive
- outcome [3]: inactive
- AC50 [4]: 7.03 µM (active)
- outcome [5]: inactive
- outcome [7]: inactive

Structure (SMILES): CCCCCCCCCCO[C@@H]1O[C@H](CO)[C@@H](O)[C@H](O)[C@H]1O
- outcome [2]: inactive
- outcome [3]: inactive
- outcome [4]: inactive
- outcome [5]: inactive
- outcome [6]: inactive
- outcome [7]: inactive

Structure (SMILES): COc1ccc2[nH]cc(CCNC(C)=O)c2c1
- outcome [2]: inactive
- outcome [3]: inactive
- outcome [4]: inactive
- outcome [10]: inactive
- outcome [6]: inactive
- AC50 [11]: 44.5 µM (active)
- outcome [12]: inactive
- AC50 [13]: 3.07 µM (active)
- AC50 [14]: 10.5 µM (active)
- outcome [15]: inactive
- outcome [16]: inactive
- outcome [17]: inactive
- AC50 [18]: 20 µM (active)

Structure (SMILES): CC(=O)Nc1cc(S(=O)(=O)O)cc2cc(S(=O)(=O)O)c(N=Nc3ccccc3)c(O)c12
- outcome [2]: inactive
- outcome [3]: inactive
- outcome [4]: inactive
- AC50 [5]: 22.9 µM (active)
- outcome [6]: inactive

Structure (SMILES): CCCO
- outcome [2]: inactive
- outcome [3]: inactive
- outcome [4]: inactive
- outcome [5]: inactive
- outcome [6]: inactive

Structure (SMILES): CN(C)C
- outcome [2]: inactive
- outcome [3]: inactive
- outcome [4]: inactive
- outcome [5]: inactive
- outcome [8]: inactive
- outcome [7]: inactive

Structure (SMILES): c1ccc(OCCOc2ccccc2)cc1
- outcome [2]: inactive
- outcome [3]: inactive
- outcome [4]: inactive
- outcome [5]: inactive
- outcome [7]: inactive
- outcome [11]: inactive
- outcome [12]: inactive
- AC50 [13]: 36.9 µM (active)
- outcome [14]: inactive
- outcome [15]: inactive
- outcome [16]: inactive
- outcome [17]: inactive
- AC50 [18]: 14.3 µM (active)
